The source of these data is ChEMBL document CHEMBL1157539, “Thousands of chemical starting points for antimalarial lead identification” (Nature, 2010).

Each structure is given as a SMILES string.

In the test the test system is Plasmodium falciparum. Description: GSK_TCMDC: Inhibition of Plasmodium falciparum Dd2 in whole red blood cells, using parasite LDH activity as an index of growth. Test compounds present at 2uM. The test is classed as functional.
Usually Inhibition stands for the share of the control response that was lost under treatment. A lower Inhibition goes with a response near the control. `CC(C)COc1ccc2ccccc2c1CNCCCCCCNCc1c(OCC(C)C)ccc2ccccc12.CS(=O)(=O)O` came in with an Inhibition of 95%.

On to `Br.CC1(C)NC(N)=NC(=N)N1OCCCCCOc1ccccc1`, for which the Inhibition came to 97%.

As to `CCNc1cc(C(=O)N[C@@H](Cc2ccccc2)[C@H](O)CN[C@@H]2CCc3ccccc32)cc(N2CCCC2=O)c1`, the Inhibition stood at 93%.

`CCc1cn2c3c(cc(C(=O)N[C@@H](Cc4cccc(F)c4)[C@H](O)CNC4CCOCC4)cc13)N(C)S(=O)(=O)CC2.O=CO` showed an Inhibition of 97%.

In turn, `COc1cccc(C(O)CNc2ccnc(Nc3ccc(Cl)cc3)n2)c1` (centres undefined) showed an Inhibition of 46%.

`COc1cc(Cc2cnc(N)nc2N)ccc1OCc1cccc(Oc2ccccc2)c1` displayed an Inhibition of 21%.

For the compound `FC(F)(F)c1cccc(N=C(S)NN=Cc2ccccn2)c1`, the Inhibition was determined as 99%.

Regarding `COc1cc(CNCCCNc2nc(=O)c3sccc3[nH]2)c2[nH]cc(Cl)c2c1.CS(=O)(=O)O`, the Inhibition amounted to 0%.

Regarding `COc1ccc2nccc(NCC3(O)CCC(NCc4cc5c(cn4)OCCO5)CC3)c2n1.Cl` (centres undefined), the Inhibition is listed as 23%.

Take `Cl.O=C(CCCC(=O)Nc1ccc(C2=NCCN2)cc1)Nc1ccc(C2=NCCN2)cc1`: the Inhibition is 81%.

Turning to `N#Cc1ccc(N/C(=N\c2ccc(-c3ccccc3)cc2)NCCc2c[nH]c3ccccc23)c(O)c1`, the Inhibition is listed as 75%.

As to `CN(CCC(CCN1CCC(c2c[nH]c3ccccc23)CC1)c1ccccc1)C(=O)Nc1ccc(Cl)c(Cl)c1` (centres undefined), the Inhibition came to 21%.

In turn, `Cc1ccc(CN2CCCN(Cc3ccc(C(=O)Nc4ccc(Cl)cc4)cc3)CC2)s1.O=C(O)C(F)(F)F` came in with an Inhibition of 5%.

Regarding `O=C(NCc1cccc(OC(F)(F)F)c1)c1cnc2c(c1)nc(-c1c[nH]c(-c3ccccc3)n1)n2CCc1c[nH]cn1`, the Inhibition turned out to be 47%.
